Calls of active or inactive are those of the source. Rule as the data show it: active = remaining activity below about 50%; inactive = the rest.
The compounds below were run against Phospholipase D1 (Homo sapiens) (UniProt Q13393) (assay: PLD1 inhibitors in cells, Calu-1 cells, single concentration (AID 602144;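 also: tested at 200 nM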)). Settings: cellular PLD1 activity, hits give low values.
Chain of Phospholipase D1 (Homo sapiens) (Q13393 whole entry, looked up): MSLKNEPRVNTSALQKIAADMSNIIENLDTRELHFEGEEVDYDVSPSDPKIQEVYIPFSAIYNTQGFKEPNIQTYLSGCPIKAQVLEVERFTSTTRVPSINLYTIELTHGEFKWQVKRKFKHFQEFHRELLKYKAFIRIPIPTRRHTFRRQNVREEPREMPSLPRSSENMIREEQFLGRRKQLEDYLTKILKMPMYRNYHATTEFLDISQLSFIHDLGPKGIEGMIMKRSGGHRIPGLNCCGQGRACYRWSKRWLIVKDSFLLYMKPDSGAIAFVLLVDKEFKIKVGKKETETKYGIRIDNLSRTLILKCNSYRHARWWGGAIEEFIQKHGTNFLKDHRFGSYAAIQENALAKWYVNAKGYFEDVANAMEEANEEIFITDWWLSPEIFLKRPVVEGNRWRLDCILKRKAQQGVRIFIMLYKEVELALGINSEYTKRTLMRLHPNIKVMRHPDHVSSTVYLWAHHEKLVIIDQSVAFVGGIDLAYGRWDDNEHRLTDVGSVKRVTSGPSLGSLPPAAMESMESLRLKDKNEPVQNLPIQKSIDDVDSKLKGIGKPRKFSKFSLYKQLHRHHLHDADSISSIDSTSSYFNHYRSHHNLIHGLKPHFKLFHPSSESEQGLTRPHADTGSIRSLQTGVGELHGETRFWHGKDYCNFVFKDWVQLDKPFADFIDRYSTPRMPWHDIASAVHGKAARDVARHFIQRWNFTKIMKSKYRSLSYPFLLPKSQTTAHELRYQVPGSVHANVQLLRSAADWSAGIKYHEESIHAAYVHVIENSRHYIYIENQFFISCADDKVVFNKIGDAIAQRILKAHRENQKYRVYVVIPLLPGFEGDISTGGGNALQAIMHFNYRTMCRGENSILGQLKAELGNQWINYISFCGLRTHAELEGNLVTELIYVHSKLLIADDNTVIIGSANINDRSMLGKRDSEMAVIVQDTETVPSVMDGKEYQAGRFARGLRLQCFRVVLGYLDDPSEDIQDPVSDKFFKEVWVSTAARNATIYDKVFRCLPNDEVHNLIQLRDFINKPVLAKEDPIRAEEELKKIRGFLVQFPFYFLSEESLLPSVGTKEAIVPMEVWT
Chain of Phospholipase D1 (Homo sapiens) (Q13393 whole entry, looked up): as above

Row | Compound | remaining activity
1 | O=C(NCCN1CCC2(CC1)C(=O)NCN2c1ccccc1)c1ccc2c(c1)OCO2 | 92.4% (inactive)
2 | O=C1c2ccccc2C(=O)N1CCCN1CCC2(CC1)C(=O)NCN2c1ccccc1 | 84.6% (inactive)
3 | O=C(NCCN1CCC2(CC1)C(=O)NCN2c1cccc(Cl)c1)c1ccc(F)cc1 | 79.6% (inactive)
4 | O=C(NCCN1CCC2(CC1)C(=O)NCN2c1cccc(F)c1)C(c1ccccc1)c1ccccc1 | 94.7% (inactive)
5 | O=C(NCCN1CCC2(CC1)C(=O)NCN2c1ccccc1)c1cc2ccccc2s1 | 50.8% (inactive)
6 | O=C(c1c(F)cccc1F)N(CCN1CCC2(CC1)C(=O)NCN2c1cccc(F)c1)C(=O)c1c(F)cccc1F | 97.9% (inactive)
7 | CC(C)[C@@H](CN1CCC2(CC1)C(=O)NCN2c1ccccc1)NC(=O)c1ccc(F)cc1 | 41.3% (active)
8 | O=C(c1cnc2ccccc2c1)N1CC(N2CCC3(CC2)C(=O)NCN3c2ccccc2)C1 | 106% (inactive)
9 | C[C@@H](CN1CCC2(CC1)C(=O)NCN2c1ccc(F)c(F)c1)NC(=O)c1ccc(F)cc1 | 22.8% (active)
10 | O=C(NCCN1CCC2(CC1)C(=O)NCN2c1ccccc1)c1cccc(Cl)n1 | 132% (inactive)
11 | Cc1cccc(C(=O)NCCN2CCC3(CC2)C(=O)NCN3c2ccccc2)n1 | 123% (inactive)
12 | O=C(C#Cc1ccccc1)NCCN1CCC2(CC1)C(=O)NCN2c1ccccc1 | 87.1% (inactive)
13 | C[C@H](CN1CCC2(CC1)C(=O)NCN2c1ccccc1)NC(=O)c1cc2cc(F)ccc2[nH]1 | 2.46% (active)

Reference: PubChem BioAssay AID602144 (Vanderbilt Specialized Chemistry Center, 2011)
